Assay results published in PubChem BioAssay (EPA / NIEHS).
Records with an inconclusive call do not appear. Activity calls are given as the source filed them. How the source made its calls: active means hit-call score of the fitted dose curve at least 0.9, where 1 is the maximum; inconclusive means response in the unintended direction; inactive means score below 0.9.

experiment: ACEA_ER_80hr: ACEA Biosciences xCELLigence Real-Time Cell Analysis on Estrogen Receptor Agonism for Proliferation (AID 2282667); conditions: T47D proliferation, impedance (xCELLigence), 80 h
Outline: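 Cell-growth kinetics were measured by impedance in T47D cells treated continuously with compound (top 100 uM final, 1:4 steps, 8 points). Activity at 80 h was scored as signal gain over the DMSO baseline.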

| SMILES | outcome | AC50 |
| --- | --- | --- |
| CC(C)(CO)CO | inactive | – |
| CC1=CC(C)C(C=O)C(C)C1 (configuration not stated) (tested in a mixture with another compound) | inactive | – |
| CC(O)CN (configuration not stated) | inactive | – |
| CCC=C(C)C=O | inactive | – |
| CCCc1ccc(O)cc1 | – | 50 µM (active) |
| CC(=O)OCC=C(C)CCC=C(C)CCC=C(C)C | inactive | – |
| CC(C)COC(=O)c1ccccc1 | inactive | – |
| CC(=O)CC(=O)N(C)C | inactive | – |
| CC(CCO)CC(C)(C)C (configuration not stated) | inactive | – |
| CCCCCCCCCO | inactive | – |
| CCCCCCCCCCCCN1CCOCC1 | inactive | – |
| CCCCCCCCOS(=O)(=O)O | inactive | – |
| CC(C)(O)C(=O)c1ccc(OCCO)cc1 | inactive | – |
| CC1=CC[C@@H]2C[C@H]1C2(C)C | inactive | – |
| CC12CCC(C1)C(C)(C)C2O (configuration not stated) | inactive | – |
| CC(C)Cc1ccc(C(C)C(=O)O)cc1 (configuration not stated) | inactive | – |
| CCCCCCCCCCCCCC(=O)OCC | inactive | – |
| CCCCC/C=C\C=C\C(=O)OCC | inactive | – |
| CCOC(=O)C(=O)OCC | inactive | – |

| SMILES | outcome | AC50 |
| --- | --- | --- |
| CC(C)C(=O)c1ccccc1 | inactive | – |
| O=C(O)c1cc2ccccc2cc1O | inactive | – |
| CC/C=C\CCOC(C)OCC (configuration not stated) | inactive | – |
| CC(O)CNCC(C)O (configuration not stated) | – | 13.1 µM (active) |
| Nc1ccn([C@H]2CC[C@@H](CO)O2)c(=O)n1 | inactive | – |
| CC(=O)C1=C(C)[C@@H]2C[C@@]3(C1)[C@H](C)CC[C@H]3C2(C)C | inactive | – |
| Nc1cc([N+](=O)[O-])ccc1C(=O)O | inactive | – |
| CC(=O)OC(C)(C)C1CC=C(C)CC1 (configuration not stated) | inactive | – |
| OCC(F)(OC(F)(F)C(F)(OC(F)(F)C(F)(F)C(F)(F)F)C(F)(F)F)C(F)(F)F (configuration not stated) | inactive | – |
| CC/C=C\CCCCO | inactive | – |
| CCOCC(C)O (configuration not stated) | inactive | – |
| CC(CO)(CO)[N+](=O)[O-] | inactive | – |
| FC(F)(F)c1ccc(Cl)c(Cl)c1 | inactive | – |
| C=C/C(C)=C/C/C=C(\C)CCC=C(C)C | inactive | – |
| CC1=CC[C@@H](C(C)(C)O)CC1 | inactive | – |
| Nc1ccc(N)c([N+](=O)[O-])c1 | inactive | – |
| O=C(O)c1ccc(C(=O)O)c(C(=O)O)c1 | inactive | – |
| CCCCC1CCCCC(=O)O1 (configuration not stated) | inactive | – |
